Our source for the Percent Effect values is ChEMBL document CHEMBL3988442, “University of Dundee, Small-Polar-MMV Screening Library” (2021).

Each structure is given as a SMILES string. For some of these results: Entries with a potency or affinity are not part of this list.

Common to all, as to parameters: scale not given: direction of the effect not stated beside the values
The target in assay [1] is Protein translocase subunit SecA (Escherichia coli (strain K12)) (UniProt P10408). The assay can be described thus: Assay to Identify E. coli SecA ATPase Inhibitors. The class given is functional. As to conditions: 30 µM.
Protein translocase subunit SecA (Escherichia coli (strain K12)), sequence (P10408 whole entry): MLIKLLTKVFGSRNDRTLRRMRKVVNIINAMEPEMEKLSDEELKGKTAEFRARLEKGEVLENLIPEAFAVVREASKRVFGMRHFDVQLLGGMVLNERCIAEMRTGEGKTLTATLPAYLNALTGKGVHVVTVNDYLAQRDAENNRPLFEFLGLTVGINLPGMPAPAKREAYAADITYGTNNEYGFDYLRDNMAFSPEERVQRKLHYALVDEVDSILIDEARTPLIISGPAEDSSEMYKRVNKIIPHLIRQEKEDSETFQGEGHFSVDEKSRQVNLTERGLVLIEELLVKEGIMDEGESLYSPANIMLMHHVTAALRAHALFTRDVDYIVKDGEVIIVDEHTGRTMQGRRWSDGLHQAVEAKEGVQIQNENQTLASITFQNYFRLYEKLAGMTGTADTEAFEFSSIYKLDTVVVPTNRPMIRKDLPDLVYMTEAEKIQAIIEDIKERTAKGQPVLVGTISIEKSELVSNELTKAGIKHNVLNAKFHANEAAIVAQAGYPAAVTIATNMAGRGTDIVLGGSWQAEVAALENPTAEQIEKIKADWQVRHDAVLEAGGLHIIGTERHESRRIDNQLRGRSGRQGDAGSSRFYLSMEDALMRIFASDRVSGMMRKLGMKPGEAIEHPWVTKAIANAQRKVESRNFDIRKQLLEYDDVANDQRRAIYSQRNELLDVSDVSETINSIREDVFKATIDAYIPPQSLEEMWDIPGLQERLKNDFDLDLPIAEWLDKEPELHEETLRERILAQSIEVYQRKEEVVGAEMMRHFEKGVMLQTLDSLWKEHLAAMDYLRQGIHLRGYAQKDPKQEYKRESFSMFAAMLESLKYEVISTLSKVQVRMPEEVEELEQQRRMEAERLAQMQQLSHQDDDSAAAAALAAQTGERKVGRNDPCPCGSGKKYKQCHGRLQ
Assay [2] has as its target T1, Ubiquitin-activating enzyme e1, putative (Leishmania donovani (strain BPK282A1)) (UniProt E9BSI1).
T1 sequence (whole entry): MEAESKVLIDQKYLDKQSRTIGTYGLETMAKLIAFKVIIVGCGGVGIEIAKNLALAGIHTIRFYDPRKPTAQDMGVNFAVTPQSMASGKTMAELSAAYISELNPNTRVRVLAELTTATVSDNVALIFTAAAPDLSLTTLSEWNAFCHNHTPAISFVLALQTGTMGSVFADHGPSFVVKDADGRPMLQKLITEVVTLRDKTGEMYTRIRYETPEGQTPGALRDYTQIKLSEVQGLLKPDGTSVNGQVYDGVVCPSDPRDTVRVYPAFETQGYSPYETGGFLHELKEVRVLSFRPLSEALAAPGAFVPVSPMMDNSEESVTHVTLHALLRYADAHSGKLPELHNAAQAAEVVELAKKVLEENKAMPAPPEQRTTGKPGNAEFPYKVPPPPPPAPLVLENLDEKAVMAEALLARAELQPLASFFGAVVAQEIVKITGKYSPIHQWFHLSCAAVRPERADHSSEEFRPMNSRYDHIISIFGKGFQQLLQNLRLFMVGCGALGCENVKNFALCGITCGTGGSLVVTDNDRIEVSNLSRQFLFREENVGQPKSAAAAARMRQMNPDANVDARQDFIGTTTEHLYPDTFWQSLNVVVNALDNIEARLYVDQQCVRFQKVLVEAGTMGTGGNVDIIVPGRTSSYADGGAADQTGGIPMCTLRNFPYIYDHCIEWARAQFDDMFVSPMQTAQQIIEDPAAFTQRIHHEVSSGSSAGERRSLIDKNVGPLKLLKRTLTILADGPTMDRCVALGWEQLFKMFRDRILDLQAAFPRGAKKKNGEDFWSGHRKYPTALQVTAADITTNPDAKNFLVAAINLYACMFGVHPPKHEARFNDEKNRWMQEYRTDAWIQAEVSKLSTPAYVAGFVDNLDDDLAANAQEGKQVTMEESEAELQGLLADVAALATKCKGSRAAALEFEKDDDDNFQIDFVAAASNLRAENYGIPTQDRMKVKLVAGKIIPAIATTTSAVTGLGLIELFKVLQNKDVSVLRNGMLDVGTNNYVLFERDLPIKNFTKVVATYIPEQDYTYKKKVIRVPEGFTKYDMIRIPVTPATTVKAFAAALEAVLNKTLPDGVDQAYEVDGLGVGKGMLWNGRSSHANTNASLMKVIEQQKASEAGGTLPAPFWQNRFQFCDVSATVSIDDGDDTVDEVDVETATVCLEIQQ
Put plainly: Leishmania donovani Ubiquitin Activating Enzyme (LdE1). Type of assay: functional. As to conditions: 30 µM.

The target in assay [3] is AMP-activated protein kinase, AMPK (Homo sapiens) (UniProt P54646+O43741+P54619+Q9UGJ0+Q9Y478+Q13131+Q9UGI9). Put plainly: AMP-dependent Kinase enzyme assay. An in vitro enzyme assay that detects ADP turnover that is directly proportional to AMPK activity. This uses naive AMPK that is activated during the assay with MK-8722. The class given is functional. As to conditions: 30 µM.

Assay [4] addresses Sialic acid-binding Ig-like lectin 9 (Homo sapiens) (UniProt Q9Y336). The assay can be described thus: Hs-Siglec9 ALPHAscreen SOP 20170721. As to conditions: 10 µM.
For a further assay, the system named is Trypanosoma cruzi. Put plainly: Trypanosoma cruzi phosphomannomutase and mannose-1-phosphate guanylyltransferase assay. Type of assay: functional. To be noted: 10 µM.
In assay [5] the target is T2, Arginase-2, mitochondrial (Homo sapiens) (UniProt P78540).
T2 sequence (whole entry): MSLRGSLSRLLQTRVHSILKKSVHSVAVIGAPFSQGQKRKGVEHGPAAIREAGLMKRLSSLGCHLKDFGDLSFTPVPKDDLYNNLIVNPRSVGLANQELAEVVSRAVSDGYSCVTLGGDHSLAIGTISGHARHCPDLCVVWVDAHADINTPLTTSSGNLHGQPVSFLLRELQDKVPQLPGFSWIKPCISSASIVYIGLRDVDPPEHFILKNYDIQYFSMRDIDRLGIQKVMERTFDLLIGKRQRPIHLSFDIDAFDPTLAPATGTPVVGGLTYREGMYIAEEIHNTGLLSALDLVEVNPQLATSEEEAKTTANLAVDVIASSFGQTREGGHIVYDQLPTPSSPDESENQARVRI
Put plainly: in vitro enzyme assay to detect the production of urea directly proportional to the activity of Arginase II. Note: in the data most compounds retested in dose-response had high values. Type of assay: functional. To be noted: 33.3 µM.

For assay [6], the target named is T3, Proteasome subunit beta (Trypanosoma cruzi) (UniProt O96673).
T3 sequence (whole entry): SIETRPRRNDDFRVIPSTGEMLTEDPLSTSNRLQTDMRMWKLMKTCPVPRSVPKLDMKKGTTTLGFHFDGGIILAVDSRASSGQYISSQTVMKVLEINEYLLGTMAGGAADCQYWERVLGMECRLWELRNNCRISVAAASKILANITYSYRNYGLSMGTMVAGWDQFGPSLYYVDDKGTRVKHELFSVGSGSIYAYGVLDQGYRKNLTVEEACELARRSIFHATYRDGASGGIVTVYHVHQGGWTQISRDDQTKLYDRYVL
Put plainly: Trypanosoma cruzi proteasome chymotrypsin-like activity (TcProtChymo) assay. Note: in the data most compounds retested in dose-response had high values. Type of assay: functional. To be noted: 9.37 µM.

The species named for the next assay is Homo sapiens. Put plainly: To identify inhibition of the IFN signalling (Jak-Stat) pathway via expression of an eGFP reporter gene under the control of an IFN-stimulated response element (ISRE) containing MxA promoter. To be noted: 30 µM. The class given is functional. A general note: A reporter such as luciferase makes a cellular process visible.
The target in assay [7] is T4, Tyrosyl-tRNA synthetase, putative (Trypanosoma cruzi (strain CL Brener)) (UniProt Q4DSP6).
T4 sequence (whole entry): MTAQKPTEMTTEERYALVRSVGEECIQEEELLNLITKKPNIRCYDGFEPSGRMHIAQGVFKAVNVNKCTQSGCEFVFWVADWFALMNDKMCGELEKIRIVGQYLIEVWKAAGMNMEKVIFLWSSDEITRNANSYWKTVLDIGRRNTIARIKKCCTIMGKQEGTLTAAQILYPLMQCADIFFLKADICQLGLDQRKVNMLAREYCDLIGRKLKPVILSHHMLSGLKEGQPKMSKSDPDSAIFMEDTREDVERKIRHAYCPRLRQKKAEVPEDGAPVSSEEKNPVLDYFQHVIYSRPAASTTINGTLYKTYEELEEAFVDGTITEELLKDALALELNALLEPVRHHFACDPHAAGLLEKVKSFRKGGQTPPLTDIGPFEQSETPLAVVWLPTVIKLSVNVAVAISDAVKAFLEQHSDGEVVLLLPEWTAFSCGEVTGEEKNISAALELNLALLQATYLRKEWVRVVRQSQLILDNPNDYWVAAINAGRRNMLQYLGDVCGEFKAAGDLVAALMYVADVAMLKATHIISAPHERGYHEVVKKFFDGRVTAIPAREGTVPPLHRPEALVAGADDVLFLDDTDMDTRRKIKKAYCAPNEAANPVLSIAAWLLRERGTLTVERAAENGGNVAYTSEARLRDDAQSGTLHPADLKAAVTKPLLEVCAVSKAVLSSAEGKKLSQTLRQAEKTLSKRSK
The assay can be described thus: Trypanosoma cruzi tyrosyl tRNA synthetase (TcYRS) _High Tyrosine SOP. Note: in the data most compounds retested in dose-response had high values. The class given is functional. As to conditions: 30 µM.

The target in assay [8] is T4, Tyrosyl-tRNA synthetase, putative (Trypanosoma cruzi (strain CL Brener)). Put plainly: Trypanosoma cruzi tyrosyl tRNA synthetase (TcYRS) SOP. Type of assay: functional. To be noted: 30 µM.
Assay [9] has as its target Chromo domain-containing protein 1 (Saccharomyces cerevisiae (strain ATCC 204508 / S288c) (Baker's yeast)) (UniProt P32657). Put plainly: ScCHD-1 Enzyme Inhibition Assay. Note: in the data most compounds retested in dose-response had high values. Type of assay: functional. To be noted: 30 µM.

Sialic acid-binding Ig-like lectin 9 (Homo sapiens), sequence (Q9Y336 whole entry): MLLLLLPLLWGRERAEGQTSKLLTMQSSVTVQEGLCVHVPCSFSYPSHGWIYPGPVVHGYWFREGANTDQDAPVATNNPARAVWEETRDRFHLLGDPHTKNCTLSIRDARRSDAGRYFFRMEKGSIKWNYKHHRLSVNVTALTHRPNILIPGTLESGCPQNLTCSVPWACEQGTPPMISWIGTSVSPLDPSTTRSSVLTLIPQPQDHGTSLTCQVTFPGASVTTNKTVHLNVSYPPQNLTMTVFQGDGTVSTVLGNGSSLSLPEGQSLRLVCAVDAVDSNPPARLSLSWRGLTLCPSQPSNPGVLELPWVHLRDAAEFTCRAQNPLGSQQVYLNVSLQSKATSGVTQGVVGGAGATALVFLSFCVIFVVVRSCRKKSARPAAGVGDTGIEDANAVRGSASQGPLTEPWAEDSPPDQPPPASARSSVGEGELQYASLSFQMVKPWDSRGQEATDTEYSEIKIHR
Chromo domain-containing protein 1 (Saccharomyces cerevisiae (strain ATCC 204508 / S288c) (Baker's yeast)), sequence (P32657 whole entry, the tested form may be a part): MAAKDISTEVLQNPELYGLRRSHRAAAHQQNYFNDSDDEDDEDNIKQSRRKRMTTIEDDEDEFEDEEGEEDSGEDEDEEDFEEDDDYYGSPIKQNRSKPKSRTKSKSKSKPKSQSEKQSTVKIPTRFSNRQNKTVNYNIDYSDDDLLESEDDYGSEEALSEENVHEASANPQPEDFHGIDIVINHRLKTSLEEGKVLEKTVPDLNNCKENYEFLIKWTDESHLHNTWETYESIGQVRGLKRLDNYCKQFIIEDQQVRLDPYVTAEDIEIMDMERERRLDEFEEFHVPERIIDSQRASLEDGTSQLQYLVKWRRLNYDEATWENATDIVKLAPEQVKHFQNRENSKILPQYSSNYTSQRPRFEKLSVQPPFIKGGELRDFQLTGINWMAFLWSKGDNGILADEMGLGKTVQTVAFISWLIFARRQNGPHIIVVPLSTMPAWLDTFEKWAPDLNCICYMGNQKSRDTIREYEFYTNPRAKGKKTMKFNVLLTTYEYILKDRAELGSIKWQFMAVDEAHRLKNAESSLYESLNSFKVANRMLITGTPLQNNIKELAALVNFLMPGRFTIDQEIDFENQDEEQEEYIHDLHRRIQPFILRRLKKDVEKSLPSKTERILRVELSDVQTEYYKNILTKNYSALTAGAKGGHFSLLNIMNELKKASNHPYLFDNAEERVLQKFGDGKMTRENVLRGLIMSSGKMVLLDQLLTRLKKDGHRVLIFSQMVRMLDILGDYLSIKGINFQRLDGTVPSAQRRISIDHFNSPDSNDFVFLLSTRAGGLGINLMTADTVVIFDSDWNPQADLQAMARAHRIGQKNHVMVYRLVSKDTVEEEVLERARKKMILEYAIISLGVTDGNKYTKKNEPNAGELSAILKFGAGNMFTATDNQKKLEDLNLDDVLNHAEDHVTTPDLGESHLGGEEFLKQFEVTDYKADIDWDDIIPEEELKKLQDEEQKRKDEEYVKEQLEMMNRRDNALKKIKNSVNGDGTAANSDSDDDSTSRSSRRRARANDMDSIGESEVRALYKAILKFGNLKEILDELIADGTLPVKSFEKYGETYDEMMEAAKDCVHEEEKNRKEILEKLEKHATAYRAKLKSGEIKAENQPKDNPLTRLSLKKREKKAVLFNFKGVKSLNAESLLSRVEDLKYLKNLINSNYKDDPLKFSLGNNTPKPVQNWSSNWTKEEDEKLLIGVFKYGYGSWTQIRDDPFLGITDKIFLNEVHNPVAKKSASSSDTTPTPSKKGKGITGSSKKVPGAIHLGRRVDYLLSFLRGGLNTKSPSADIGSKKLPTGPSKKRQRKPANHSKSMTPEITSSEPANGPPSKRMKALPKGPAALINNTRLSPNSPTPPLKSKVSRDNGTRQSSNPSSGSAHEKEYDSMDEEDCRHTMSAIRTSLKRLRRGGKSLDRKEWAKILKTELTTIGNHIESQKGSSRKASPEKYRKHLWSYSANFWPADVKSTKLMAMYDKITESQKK

As for `O=C(CCc1cccs1)N1CCC(N2CCNC2=O)CC1`, the Percent Effect in assay [1] is -2.57%; in [2], 23.4%; in assay [3] it was -4.07%; in assay [4], -12.7%; with Trypanosoma cruzi, 3.23%; in [5], -1.05%. The Percent Effect is 18.5% in assay [6]; -5.88% in the assay filed under Homo sapiens; 7.62% in assay [7]; 25.9% in [8]; -19.5% in [9].

`Cc1ccsc1[C@@H]1CCN(C(=O)CCC(=O)N2CCCCCC2)C[C@H]1O`: the Percent Effect in assay [1] was -3.23%; in assay [2], 6.94%; in assay [3] it was -7.07%; in [4] it was -3.16%; in the assay with Trypanosoma cruzi, 1.46%; in assay [5] it was -1.32%. In addition, the Percent Effect in assay [6] is 4.91%; in the assay listed under Homo sapiens it was -6.38%; in assay [7] it was 5.26%; in assay [8], 10.3%; in assay [9], -2.41%.

In the case of `CNC(=O)c1cnc(/C=C/c2cc(OC)cc(OC)c2)s1`, the Percent Effect was -6.6% in assay [1]; -5.41% in [2]; -2.31% in assay [3]; 7.75% in assay [4]; -6.25% with Trypanosoma cruzi; 0.417% in assay [5]. In addition, the Percent Effect in assay [6] is 21.4%; in the assay filed under Homo sapiens it was 18.1%; in assay [7], 1.98%; in assay [8], -6.1%; in [9], -3.49%.

For `CCc1nsc(NC2CCCn3nc(CC)nc32)n1` (stereo not drawn), the Percent Effect in assay [1] is -6.19%; in assay [2] it was 8%; in assay [3] it was -4.68%; in [4] it was 26%; with Trypanosoma cruzi it was 7.3%; in [5], 6.25%. In addition, the Percent Effect in assay [6] was 13.6%; in the assay filed under Homo sapiens, 0.363%; in assay [7], 3.83%; in assay [8] it was 13.6%; in [9], -7.22%.

Consider `Cc1ccoc1C(=O)N1CCO[C@H]2[C@H](OCC3CCOCC3)CC[C@@H]21`, for which the Percent Effect in [1] was -3.5%; in assay [2], 5.33%; in assay [3], -1.93%; in [4] it was 2.92%; with Trypanosoma cruzi, 5.02%; in assay [5], -48.9%. Moreover, the Percent Effect in assay [6] is -0.513%; in the assay listed under Homo sapiens, -9.79%; in [7], 2.08%; in assay [8] it was -5%; in assay [9], -3.9%.

As for `CC(C)c1cc(NC(=O)CN2CCCC2Cn2cccn2)on1` (stereo not drawn), the Percent Effect in assay [1] was -5.87%; in [2], 5.26%; in [3] it was -3.45%; in assay [4], -1.04%; in the assay on Trypanosoma cruzi it was -1.59%; in assay [5] it was 3.24%. In addition, the Percent Effect in assay [6] is -0.761%; in the assay listed under Homo sapiens it was 15.3%; in [7], 7.39%; in assay [8], 6.17%; in assay [9], 9.14%.

Regarding `O=C(Nc1nc2c(s1)CN(S(=O)(=O)C1CC1)CC2)c1c(F)cccc1F`, the Percent Effect was -3.34% in [1]; 0% in [2]; 17.1% in assay [3]; -7.6% in [4]; -4.11% in the assay with Trypanosoma cruzi; 2.27% in assay [5]. Further, the Percent Effect in [6] is 9.41%; in the assay listed under Homo sapiens, 30.1%; in assay [7], 3.23%; in assay [8], 7.5%; in assay [9] it was -4.6%.

`COCc1cccc(NC(C)C(=O)N(C)Cc2cccc(F)c2)c1` (stereo not drawn): the Percent Effect in assay [1] was -7.47%; in assay [2] it was -2.7%; in [3], -1.66%; in assay [4], -7.46%; with Trypanosoma cruzi, -3.23%; in [5] it was -0.744%. In addition, the Percent Effect in assay [6] was 6.44%; in the assay filed under Homo sapiens, -12.8%; in assay [7], 1.07%; in [8], 1.24%; in assay [9], -5.78%.
